From PubChem BioAssay
Calls of active or inactive are those of the source.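 How the source made its calls: active means inhibition above the hit cutoff set in the earlier primary screen (cut at about 27% in these data); inactive means the rest.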

What follows are compounds tested against Protein phosphatase methylesterase 1 (Homo sapiens) (UniProt Q9Y570) (assay: PME-1 inhibitor activity retest, confirmation, biochemical, fluorescence polarization, FP-Rh probe, triplicate (AID 2171;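 further: 0% = enzyme with DMSO and 100% = wells lacking PME-1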)). Conditions: recombinant PME-1, FP-Rh probe fluorescence polarization; at 5.9 µM; hits give high values.
Chain of Protein phosphatase methylesterase 1 (Homo sapiens) (Q9Y570 whole entry, looked up): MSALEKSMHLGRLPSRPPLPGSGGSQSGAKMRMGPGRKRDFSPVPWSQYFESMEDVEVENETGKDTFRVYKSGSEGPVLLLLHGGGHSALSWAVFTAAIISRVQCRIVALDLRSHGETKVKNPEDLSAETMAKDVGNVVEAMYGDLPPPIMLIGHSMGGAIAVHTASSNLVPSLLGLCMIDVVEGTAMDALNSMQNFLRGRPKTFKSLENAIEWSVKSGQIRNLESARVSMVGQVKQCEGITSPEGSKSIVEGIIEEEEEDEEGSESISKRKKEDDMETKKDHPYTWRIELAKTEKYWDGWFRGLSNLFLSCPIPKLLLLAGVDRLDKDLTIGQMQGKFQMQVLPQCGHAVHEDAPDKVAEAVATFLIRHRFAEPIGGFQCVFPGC

inhibition, active:
CNc1ccc2c3c(cccc13)C(=O)N(C)C2=O 71.2%, Cc1[nH]n(-c2ccccc2)c(=O)c1N=Nc1c(O)cc(S(=O)(=O)N(C)C)c2ccccc12 74.3%, COC(=O)c1cccc(C#CC(NP(=O)(c2ccccc2)c2ccccc2)c2ccccc2)c1 (stereo not given) 35.1%, Cc1cc(O)c(NC(=S)NC(=O)c2ccc(-c3ccc(Cl)cc3)o2)cc1C 42.2%, Oc1ccc(/C=N/Nc2ccnc3cc(Cl)ccc23)c(O)c1O 51.8%, O=C(CNc1cccc2ccccc12)N/N=C/c1cccc(Oc2ccccc2)c1 31.1%, CCOC(=O)N1CC=C2C(C#N)=C(N)C(C#N)(C#N)[C@H](c3ccccc3OCC)[C@H]2C1 90.5%, CCNc1ccc2noc3c2c1C(=O)c1ccccc1-3 87.6%, CCc1cccc(CC)c1NC(=O)COc1ccccc1C(=O)c1cc(C#N)c(=O)n(C2CCCCC2)c1 35.9%, Cn1c(N/N=C/c2c[nH]c3ccccc23)nc2ccccc21 28.6%, CCN(CC)C(=S)Sc1c(-c2ccccc2)c2cc(Cl)ccc2[nH]c1=O 39.7%, CCN1C(=O)/C(=C2/Sc3ccccc3N2CC)S/C1=N\c1ncn[nH]1 42.6%

inhibition, inactive:
O=C(O)c1ccccc1-c1ccccc1C(=O)Nc1ccc(-c2nc3cc(Cl)ccc3o2)cc1 22.2%, Cc1cc(SCC(=O)N/N=C/c2ccc(O)c(O)c2O)c(C)cc1Br -9.75%, O=C(Nc1ccc(N2CCOCC2)cc1)Nc1ccc(Cl)c(Cl)c1 21.4%, CCN(c1ccccc1)S(=O)(=O)c1ccc(OC)c(NC(=O)CNCCc2ccccc2)c1 19.9%, COc1ccc(NC(=S)Nc2ccc3nsnc3c2)cc1 24.3%, N#C/C(=C\c1ccc(O)c(O)c1)C(=O)Nc1cccc2ncccc12 -29.9%, CCOc1ccc(N=C/C=C/c2ccccc2)c(O)c1 9.57%, CCOc1ccc(NC(=S)Nc2ccc3nsnc3c2)cc1 24.1%, Nc1c(Cl)cc(-c2[nH]c3cc(C(=O)NCCO)ccc3c(=O)c2O)cc1Cl -9.64%, Brc1ccc(C2Nc3cccc4cccc(c34)N2)s1 20.5%, Cc1ccc(-c2ccccc2NC(=O)CS(=O)CC(=O)Nc2ccc(C)c(Cl)c2)o1 (stereo not given) 0.73%, CCOC(=O)Cc1csc(NC(=O)c2sc3nc4cc(C)ccc4cc3c2N)n1 20.8%, N#C/C(=C/c1ccc(O)c(O)c1)c1nc2ccccc2[nH]1 -30.6%
